By inhibition is commonly meant the relative decrease from the control value, in per cent.

About 3,300 (0.97%) of roughly 340,000 compounds were called active. The sample holds actives, similar compounds and a random draw of the others, so the mix is not that of the screen.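 The calls were made as follows: active = inhibition above the mean over all tested compounds plus 3 SD (cut at about 30% in these data); inactive = the rest.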

The target in this test is Platelet-activating factor acetylhydrolase 2, cytoplasmic (Homo sapiens) (UniProt Q99487). The test can be described thus: PAFAH2 enzyme inhibitors, primary screen, biochemical, fluorescence polarization, human (AID 492956).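 Also: inhibitors block probe labeling of enzyme so polarization drops; 0% = enzyme with DMSO and 100% = wells lacking PAFAH2 protein.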 To be noted: recombinant PAFAH2, FP-rhodamine activity probe, at 3.39 µM, hits give high values.
Turning to `C=CCNc1nnc(SCC(=O)N2CCCCC2)c2ccccc12`, the inhibition was -3.63% (inactive).
The same measure for `O=C(COC(=O)c1ncc(Cl)c(Cl)c1Cl)NCc1ccccc1`: -0.64% (inactive); for `O=C(COC(=O)COc1ccccc1F)Nc1cccc(S(=O)(=O)N2CCCCC2)c1`: -7.67% (inactive).
The same measure for `O=S(=O)(c1ccc(Cl)cc1)c1nc(-c2ccco2)oc1N1CCCCC1`: -0.15% (inactive); for `O=C(COC(=O)CNC(=O)c1ccccc1F)NCC(F)(F)F`: 1.7% (inactive).
The figure for `Cc1ccc2c(c1)N(C(=O)CCC(=O)N1CCc3ccccc3C1)CCO2` is 1.77% (inactive); for `Cc1ccc(/C=C/C(=O)OCC(=O)Nc2cccnc2Cl)cc1` it is 30.3% (active).
In the case of `CN(C)S(=O)(=O)c1ccc(NC(=O)COC(=O)Cn2[nH]c(=O)c3ccccc3c2=O)cc1`, the inhibition is 1.37% (inactive).
With `O=C(Cc1ccc(S(=O)(=O)N2CCOCC2)s1)NCCOc1ccccc1F`, the inhibition is 38.8% (active).
The figure for `CC(C)(C)NC(=O)c1cccc(NC(=O)Cc2ccc(Br)cc2)c1` is -0.14% (inactive); for `Cc1onc(C(=O)NCc2ccc(F)cc2)c1[N+](=O)[O-]` it is -3.19% (inactive).
Turning to `COc1ccc(/C=C/C(=O)OCC(=O)Nc2cccc(Oc3ccccc3)c2)c(OC)c1`, the inhibition is 44.5% (active).
The same measure for `CCOc1cccc(/C=N/N2C(=O)CSC2=S)c1O`: 21.4% (inactive).
The figure for `O=C(Cn1nnc2ccccc2c1=O)NCc1ccc(Cl)cc1` is 4.44% (inactive).
The same measure for `Cc1cc(=O)oc2c(C)c(OCC(=O)NCCN3CCOCC3)ccc12`: -1.89% (inactive).
For `NC(=O)COc1ccccc1C(=O)NC12CC3CC(CC(C3)C1)C2`, the inhibition is 6.96% (inactive).
On to `Cn1nccc1NC(=O)CC(CC(=O)O)c1ccccc1` (configuration not stated), for which the inhibition was 4.64% (inactive).
The figure for `Cc1ccc(S(=O)(=O)NCC(=O)N2CCOCCOCCOCCOCC2)cc1` is -0.46% (inactive).
In the case of `COc1ccc(C(=O)OCC(=O)Nc2cccc(C(C)=O)c2)cc1OC`, the inhibition is 81.3% (active).
As to `O=C(COC(=O)c1n[nH]c2ccccc12)NCc1ccccc1`, the inhibition is 35.5% (active).
The same measure for `COc1ccc(/C=C/C(=O)OCC(=O)NC2CCCCCC2)cc1OC`: 87.4% (active); for `CC1CCCCC1NC(=O)CCS(=O)(=O)c1ccc2c(c1)NC(=O)CO2` (configuration not stated): 26.2% (inactive).
As for `CCCCNC(=O)OC(C)CNC(=O)OC` (configuration not stated), the inhibition is -6.1% (inactive).
The figure for `CCn1c(CNC(=O)c2ccccc2)nnc1SCC(=O)N1CCN(c2ccccc2)CC1` is -4.72% (inactive); for `COCCCn1c(Cc2csc(Nc3cccc(Cl)c3)n2)nnc1SCC(=O)OC1CCCCC1` it is 0.44% (inactive); for `CCOc1ccccc1NC(=O)CCc1nnc2ccc(NCc3ccco3)nn12` it is 3.78% (inactive).
The same measure for `O=C(CN1CCCCCC1)Nc1ccc(Br)cc1Br`: 2.02% (inactive); for `COc1ccc(C(=O)n2nc(-c3ccc(Cl)cc3)nc2N)cc1OC`: 3.15% (inactive); for `Cc1ccc(-n2ncc3c2CC(C)(C)CC3NC(=O)Cc2c(C)noc2C)cc1` (configuration not stated): -3.4% (inactive).
The same measure for `O=C1COc2ccc(C(=O)COC(=O)CCOc3ccccc3)cc2N1`: 0.36% (inactive); for `CCCCCN1CC(O)=C(c2ccccc2)C1=N`: -3.01% (inactive); for `O=C(COC(=O)c1ccco1)NCc1ccc(Cl)cc1`: 24.3% (inactive).
For `CCOC(=O)C(=CNNc1ccsc1C(=O)OC)C(=O)OCC`, the inhibition was -1.37% (inactive).
The same measure for `CC(OC(=O)c1ccc(S(=O)(=O)N2CCOCC2)cc1)c1ccccc1` (configuration not stated): 2.29% (inactive).
In the case of `O=C(NCc1cc(C(F)(F)F)cc(C(F)(F)F)c1)C1CC(c2cccc(F)c2)=NO1` (configuration not stated), the inhibition is 6.39% (inactive).
The figure for `O=C(COC(=O)CCc1c[nH]c(=O)[nH]1)Nc1ccccc1Cl` is 1.19% (inactive); for `COc1ccc(CCNC(=O)COC(=O)/C=C/c2cccs2)cc1OC` it is 6.71% (inactive); for `C=C1c2c(Cl)ccc(O)c2C(O)=C2C(=O)[C@]3(O)C(O)=C(C(N)=O)C(=O)[C@@H](N(C)C)[C@@H]3[C@@H](O)C12` (some centres not stated) it is 42% (active).
The same measure for `Cc1ccc2[nH]c(=O)c(CN3CCCCC3)c(-c3ccccc3)c2c1`: 6.01% (inactive).
Consider `CCOc1ccc(S(=O)(=O)N2CCC(C(=O)NCC(=O)Nc3cccc(Cl)c3C)CC2)cc1`, for which the inhibition was 8.28% (inactive).
Take `Cn1c(=O)c(C(=O)Nc2ncccn2)c(O)c2ccccc21`: the inhibition was -2.23% (inactive).
The same measure for `CC1CN(C(=O)c2ccc([N+](=O)[O-])s2)CC(C)O1` (configuration not stated): 5.08% (inactive); for `CC(C)CN(C(=O)CSc1ncnc2sccc12)C1CCS(=O)(=O)C1` (configuration not stated): -0.68% (inactive); for `COc1cc(C(=O)NCc2nnc(SCC(=O)Nc3nc4ccc(C)cc4s3)o2)cc(OC)c1OC`: 4.41% (inactive).
For the molecule `Cc1cc(N)n(-c2ccc(S(=O)(=O)N3CCCC3)cc2[N+](=O)[O-])n1`, the inhibition was 3.65% (inactive).
The same measure for `COc1ccc(OC)c(/C=N/NC(=O)c2ccc[n+](CC(=O)c3ccccc3)c2)c1`: -2.42% (inactive); for `O=C(CCNC(=O)c1ccc(Cl)cc1)NC1CCCc2ccccc21` (configuration not stated): 0.23% (inactive); for `O=[N+]([O-])c1ccc(Oc2ccc(F)cc2Br)c2ccncc12`: -2.87% (inactive).
For the molecule `O=C(C[C@@H]1C/C=C\CCC(=O)OC[C@@H]2CCCN2C1=O)NCCO`, the inhibition was 15.7% (inactive).
The same measure for `COc1ccc(/C=N/N(C)C2=NS(=O)(=O)c3ccccc32)cc1OC`: 31.8% (active); for `CCN(CC(=O)NCc1ccc(Cl)cc1)C(=O)c1c(C)noc1C`: -0.36% (inactive).
On to `Cc1cc(C)n(CC(C)NCc2c(C(=O)N3CCOCC3)nc3c(C)cccn23)n1` (configuration not stated), for which the inhibition was -0.83% (inactive).
For `CCOC(=O)C1=C(C)c2ccccc2OC1(C)C(=O)OCC` (configuration not stated), the inhibition was 0.57% (inactive).
The same measure for `O=C(NCc1ccccc1)C1C(=O)N(Cc2ccccc2)C(=O)C1C1(O)CCCC1` (configuration not stated): 3.41% (inactive); for `COc1ccc(C2=NN(c3nc4ccccc4s3)C(=O)C2)cc1`: 48.2% (active).
The same measure for `Cc1ccc(F)cc1S(=O)(=O)Nc1cccc(C(=O)N2CCCC(C(N)=O)C2)c1` (configuration not stated): 45.3% (active).
For `CCc1cccc(C)c1NC(=O)COC(=O)Cc1ccsc1`, the inhibition was 7.53% (inactive).

The values above are taken from PubChem BioAssay AID492956 (The Scripps Research Institute Molecular Screening Center, 2010).
